PubChem BioAssay (NCI)
This is part of a sample that, as a whole, favours compounds with a hit. Of some 83,000 tested, about 20% had one in any assay.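 Step 1: grow cells in 96-well plates. Step 2: add test compound at a single concentration. Step 3: incubate 48 h. Step 4: record percent growth.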 Values without a mark were called inactive. Calls of active or inactive are those of the source. The calls were made as follows: active = growth percent below 10; inactive = the rest.

How the values were obtained:
Assay in all cases: NCI-60 one-dose screen, 48 h (100 = growth as untreated, 0 = no growth, -100 = all killed)
Conditions in all cases: 10 µM unless noted
[1] = system: HCT-15 colon
[2] = system: HT29 colon
[3] = system: SNB-75 CNS
[4] = system: SNB-19 CNS
[5] = system: U251 CNS
[6] = system: PC-3 prostate
[7] = system: SK-MEL-5 melanoma
[8] = system: UACC-62 melanoma
[9] = system: LOX IMVI melanoma
[10] = system: SK-MEL-28 melanoma

SMILES | growth [1] | growth [2] | growth [3] | growth [4] | growth [5] | growth [6] | growth [7] | growth [8] | growth [9] | growth [10]
COc1ccc(/C(=C\c2cc(OC)c(OC)c(OC)c2)C(=O)N2CCN(c3ccccc3)CC2)cc1O | 97.2% | 101% | 77.4% | 97.6% | 96.3% | 84.4% | 97.1% | 88.4% | 94% | 105%
CC(COC(=O)c1ccccc1)N1CC2CCC(C1)O2 (stereo not given) | 99.7% | 107% | 93.7% | 102% | 98.7% | 91.6% | 101% | 100% | 98% | 104%
COc1cc(-c2nc(-c3nc4cc(C(=O)c5ccccc5)ccc4[nH]3)cc3c2[nH]c2ccccc23)cc(OC)c1OC | 83.1% | 104% | 71.5% | 103% | 82% | 65.8% | 75.2% | 76% | 85.2% | 102%
COc1ccc(/C(=C\c2cc(OC)c(OC)c(OC)c2)C(=O)N2CCCNCC2)cc1 | 103% | 106% | 88.7% | 100% | 109% | 91.8% | 99.7% | 105% | 103% | 111%
CC(=O)OC1Oc2cc(C)c(C)cc2-c2oc(=O)c(-c3cc4ccccc4oc3=O)cc21 (stereo not given) | 117% | 110% | 92.5% | 116% | 66.6% | 91.9% | 115% | 102% | 84.7% | 152%
COc1cccc(NC(=O)c2c(-c3ccccc3)c(-c3ccccc3)n[nH]c2=O)c1 | 97.6% | 101% | 77.9% | 93.4% | 101% | 94.6% | 99.4% | 92.9% | 96.3% | 102%
Cc1cc(C)c2c(n1)sc1c(Nc3ccc(OCc4ccccc4)cc3)ncnc12 | 100% | 103% | 108% | 101% | 98.4% | 96.2% | 104% | 105% | 91.7% | 114%
Cc1cc(C)cc(Nc2cc(C)nc3nc(C(F)(F)F)nn23)c1 | 30.4% | 41.5% | 61.6% | 45.7% | 31.5% | 57.1% | 32.1% | -33.8% (active) | 24.1% | 50.8%
Brc1ccccc1Cn1c(-c2cncs2)nc2ccccc21 | 82.8% | 80.7% | 53% | 84.6% | 84.8% | 57.2% | 76.2% | 70.1% | 75.8% | 104%
Cn1c(=O)c2c3c(oc2c2ccccc21)C(=O)c1ccccc1C3=O | 85% | 73.7% | 64.4% | 93.3% | 90.2% | 64.4% | 76.9% | 77% | 76.6% | 112%
Nc1nc(N)c2c(n1)NC(c1sc(Cl)nc1Cl)CC(c1ccc3c(c1)OCO3)=N2 (stereo not given) | 23.9% | 5.28% (active) | -1.52% (active) | 36.8% | 10.4% | 48.8% | 11% | 40.1% | 40.3% | 57%
CCOC(CN1CCN(CC(C)C(=O)c2ccccc2)CC1)c1ccccc1 (stereo not given) | 100% | 108% | 79% | 97.8% | 90.5% | 93.6% | 90.1% | 105% | 101% | 98%
CC1CCN(Cc2ccc(NC(=O)c3cc4ccc5cccnc5c4[nH]3)cc2)CC1 | 22.2% | 6.27% (active) | 14.5% | 64.6% | 14.7% | 41.6% | 2% (active) | -65.4% (active) | 8.82% (active) | -31.9% (active)
Cc1ccc(N2C3c4ccccc4N(S(=O)(=O)c4ccc(C)cc4)C2c2ccccc2N3S(=O)(=O)c2ccc(C)cc2)cc1 | 94.9% | 101% | 89.5% | 111% | 91.8% | 90.4% | 103% | 99.6% | 98.7% | 99.3%
C=CCn1c(C)nc2cc(Nc3nc(N4CCOCC4)nc4nc[nH]c34)ccc21 | 90.9% | 99.7% | 80.4% | 95.4% | 91.3% | 79.9% | 96.2% | 88.9% | 95.2% | 102%
O=C(Nc1cnc(C(F)(F)F)cn1)c1cc(Cl)ccc1O | 10.9% | 22.6% | -20.4% (active) | 24.3% | 6.83% (active) | 5.49% (active) | -80.7% (active) | -5.58% (active) | 6.55% (active) | 3.09% (active)
CSCCC1NC(=O)C(C(C)=Nc2ccccc2)=C1O (stereo not given) | 117% | 108% | 88.6% | 116% | 111% | 92.7% | 112% | 101% | 105% | 110%
CC(CN1CCN(CCOCCO)CC1)CN1c2ccccc2Sc2ccc(Cl)cc21 (stereo not given) | 32.7% | -30.1% (active) | 69.7% | 100% | 58.6% | 43.9% | 16.1% | -42.8% (active) | 20.5% | 49%
CSC(=S)N/N=C(\C)c1ccccn1 | 34.7% | 25.9% | 35.5% | 24.6% | 13.9% | 27% | -47.7% (active) | -22.3% (active) | 12.7% | 42.4%
O=[N+]([O-])c1ccccc1CN1CCCCC1 | 107% | 113% | 87.8% | 106% | 110% | 91.6% | 105% | 103% | 96.6% | 117%
NC(=S)N/N=C(/c1cccs1)C1CC1 | 71% | 58.4% | 77.2% | 100% | 72.9% | 63.5% | 106% | 98.8% | 68.3% | 101%
C#CC[C@@H]1C[C@]2(C)[C@H]3CC[C@@H]4[C@H]5C(C(=C)C)CC[C@]5(C(=O)NCCN(CCN)CCN)CC[C@@]4(C)[C@]3(C)CC[C@H]2C(C)(C)[C@H]1OC(C)=O (stereo not given in full) | -52.9% (active) | 46.8% | 103% | 69.8% | -28.4% (active) | 79.9% | 96.5% | 103% | 65.5% | 105%
NS(=O)(=O)c1ccc(N2N=C(c3ccc(Br)cc3)CC2c2cn(-c3ccccc3)nc2-c2ccc(Cl)cc2)cc1 (stereo not given) | 78.7% | 76.6% | 92.4% | 96% | 86.9% | 73.3% | 99.7% | 82.5% | 88% | 108%
CCc1oc2ccccc2c1C(=O)c1cc(I)c(O)c(I)c1 | 33.2% | 98.5% | 31.9% | 54.2% | 29.1% | 74.9% | 32.2% | 45.6% | 51.4% | 62.4%
COc1ccc(/C=C2\CCCC3=C2N=C2SC(C)=NN2C3c2ccc(OC)c(OC)c2)cc1OC (stereo not given) | 28.3% | 4.84% (active) | 27.7% | 45% | 15.5% | 40% | 24.2% | 34.6% | 1.41% (active) | 58.9%
OC(c1cc(-c2ccc(C(F)(F)F)cc2)nc(-c2ccc(C(F)(F)F)cc2)c1)C1CCCCN1 (stereo not given) | -71% (active) | -81.7% (active) | -82.9% (active) | -66.2% (active) | -85% (active) | -86.1% (active) | -78.2% (active) | -84.3% (active) | -65.8% (active) | -88.5% (active)
COCCOCCOCc1n(Cc2ccc3ccccc3n2)c2ccccc2[n+]1Cc1ccc2ccccc2c1 | 78.3% | -4.5% (active) | -5.72% (active) | 11.6% | 12.4% | 5.71% (active) | -94.1% (active) | -38.5% (active) | -76% (active) | 8.66% (active)
